The values that follow come from PubChem BioAssay (NCI).

Where “and” joins values, the source holds several entries; their conditions need not be identical. Identical values can stand only once. This is part of a sample that, as a whole, favours compounds with a hit. Of some 83,000 tested, about 20% had one in any assay.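 Negative percent growth values reflect cell death: -40 means 40% of the cells present at the start died, and -100 means all died.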 Calls of active or inactive are those of the source. How the source made its calls: active means growth percent below 10; inactive means the rest.

The test has as its system MDA-MB-468 breast. Nature of the test: NCI-60 one-dose screen, 48 h (100 = growth as untreated, 0 = no growth, -100 = all killed). Conditions: 10 µM unless noted.
In the case of `Cc1c(C)c([N+](=O)[O-])c(C)c(C)c1[N+](=O)[O-]`, the growth was 95.2% (inactive). The result for `Fc1ccc2c(c1)c(-c1nc(-c3c[nH]c4ncccc34)cs1)cn2CCCCN1CCCCC1` reads -56.6% (active); that for `Cc1cc(N(CCCl)CCCl)ccc1C=Nc1ccccc1-c1ccccc1`, 2.49% (active). Under `COC[CH2][Hg][C]#[C][Hg][CH2]COC` stands 110% (inactive); under `Clc1ccc(SSC(Cl)(Cl)Cl)cc1`, 104% (inactive). Under `CC[CH2][Sn]([Cl])([Cl])[CH2]CC` stands 22.4% (inactive); under `COC(=O)[C@@H](C[C@H](Cc1ccccc1)NC(=O)c1csc([C@@H](C[C@H](C(C)C)N(C)C(=O)[C@@H](NC(=O)[C@H]2CCCCN2C)C(C)C)OC(C)=O)n1)NC(=O)OCc1ccccc1`, 16.5% [9.5 µM] (inactive). In the case of `COc1ccc(C2=CC(c3ccc(OC)c(OC)c3)c3c(c4ccccc4oc3=O)O2)cc1OC` (centres undefined), the growth was -8.37% (active).

For `CCOC(=O)C1(c2ccccc2)CCN(CC(=O)c2ccc(NC(C)=O)cc2)CC1`, the growth was 110% (inactive). The result for `O=P1(NCCCl)OCCCN1CCCl` (centres undefined) reads 99.1% (inactive); that for `C[C@]12CC[C@H]3[C@@H](CC=C4c5nc(N)sc5CC[C@@]43C)[C@@H]1CC[C@@H]2O`, 91.2% (inactive). Under `CCOC(=O)[C@@H](C)C[C@H](Cc1ccccc1)NC(=O)c1nc([C@@H](C[C@H](C(C)C)N(C)C(=O)[C@@H](NC(=O)[C@H]2CCCCN2C)C(C)C)OC(C)=O)sc1CCOCc1ccccc1` stands -48.6% (active); under `C=CC[PH+](c1ccccc1)c1ccccc1.C=CC[PH+](c1ccccc1)c1ccccc1.[Pt+2].[S-]c1ncccn1.[S-]c1ncccn1`, -5.58% (active). On to `N#C[Se]CCCNS(=O)(=O)C1CC2C=CC1C2` (centres undefined), for which the growth is -30% (active). The result for `CCn1cnc2c(Nc3cccc(Cl)c3)nc(N[C@@H]3CCCC[C@@H]3N)nc21` reads -22% (active); that for `ClC1=C(Cl)C(Cl)(C2(Cl)C(Cl)=C(Cl)C(Cl)=C2Cl)C(Cl)=C1Cl`, -59.2% (active); that for `CCc1ccccc1[C@@H]1C[C@]2(C)CCO[C@@H]2OO1`, 102% (inactive). The result for `CC1(C)N=C(N)N=C(N)N1c1ccc(OCCCCNC(=O)Nc2cccc(S(=O)(=O)F)c2)c(Cl)c1` reads 40.9% (inactive); that for `C#CC1(O)CCC(C(C)(C)C)CC1` (centres undefined), 122% (inactive); that for `CCOP(=O)(OCC)Oc1ccc(Sc2ccc(OP(=O)(OCC)OCC)cc2)cc1`, 107% (inactive). Under `Cc1nnc([S-])s1.[Au+].c1ccc([PH+](c2ccccc2)c2ccccc2)cc1` stands -68.6% (active); under `C1CCC([PH+](C2CCCCC2)C2CCCCC2[PH+](C2CCCCC2)C2CCCCC2)CC1.O=C(C1[CH-]CCCC1)C1CCCC[N-]1.[Au]` (centres undefined), -40.3% (active); under `OB([O][Hg][c]1ccccc1)[O][Hg][c]1ccccc1`, -71.2% (active). With `O=CN1N=C(c2ccc3c(c2)OCO3)CC1c1sc(N(CCCl)CCCl)nc1Cl` (centres undefined), the growth is 90.9% (inactive).

For `Cc1cc(N(CCCl)CCCl)ccc1/C=N\NC(=O)c1cccnc1`, the growth was -30.4% (active) and -38.6% (active). Under `CC(C)(NC(=O)c1nn(CCCCCF)c2ccccc12)c1ccccc1` stands 93.9% (inactive). Under `O=C(O)C1C(C(=O)O)C2(Cl)C(Cl)=C(Cl)C1(Cl)C2(Cl)Cl` (centres undefined) stands 105% (inactive) and 113% (inactive); under `COc1cc(/C=C\[N+](=O)[O-])ccc1OCc1ccccc1`, 6.8% (active); under `COc1ccc(C(C#N)C(C)=O)cc1` (centres undefined), 106% (inactive).

As for `CCN(CC)CCOc1c(C(C)C)cccc1C(C)C`, the growth is 88.1% (inactive). For the compound `C/C(Cc1ccc(Cl)cc1)=C(\c1ccc(OCCN2CCOCC2)cc1)c1ccc(OC(=O)Cc2ccccc2)cc1`, the growth was 88.7% (inactive).

Regarding `Cc1cc(N(CCCl)CCCl)ccc1/C=N\NC(=O)c1ccncc1`, the growth was -45.6% (active).

Take `COC(=O)[C@@H](C)C[C@H](Cc1ccccc1)NC(=O)c1csc([C@@H](C[C@H](C(C)C)N(C)C(=O)[C@H](C)NC(=O)[C@H]2CCCCN2C)OC(C)=O)n1`: the growth was 10.1% (inactive).

Turning to `CN1CC(CNC(=O)OCc2ccccc2)CC2c3cccc4c3c(cn4C)CC21` (centres undefined), the growth was -42.6% (active). Under `CC[C@H](C)[C@H](NC(=O)C12CC(NC(C)=O)(C1)C2)C(=O)N(C)[C@H](C[C@@H](OC(C)=O)c1nc(C(=O)N[C@@H](Cc2ccccc2)C[C@H](C)C(=O)OC)cs1)C(C)C` stands 5.12% (active); under `CC(C)C1c2ccc(O)cc2Oc2nc(N)c(C#N)c(N)c21` (centres undefined), 90% (inactive). Under `CC1=C2C(=C[C@@](C)(COC(=O)c3ccc(S(=O)(=O)F)cc3)[C@@H]2O)C(=O)[C@](C)(O)C12CC2` stands -78.8% (active); under `CC1=C2C(=O)[C@](C)(CO)C=C2C(=O)[C@](C)(O)C12CC2`, -69.8% (active). The result for `COc1ccc(/C=C\c2cc(OC)c(OC)c(OC)c2)c(NS(=O)(=O)c2ccc(F)cc2)c1O` reads 15.9% (inactive).
